Screening results (PubChem BioAssay)
DAX1 inh-1 = DAX1 (NR0B1) inhibitors, primary screen, cell-based, HEK293, Gal4-DAX1, luciferase luminescence | Nuclear receptor subfamily 0 group B member 1 (Homo sapiens), P51843 | HEK293 Gal4-DAX1 luciferase reporter | inhibition, % at 6.75 µM | 340,000 compounds, 0.99% hits;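 active means inhibition above the mean over all tested compounds plus 3 SD, cut at about 4.2% in these data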;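 further: 0% = DAX1-transfected cells with DMSO and 100% = empty-vector control cells with DMSO; inhibition shows as a rise in luminescence from relieved DAX1 repression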
Target sequence (P51843 207-470 limits assumed): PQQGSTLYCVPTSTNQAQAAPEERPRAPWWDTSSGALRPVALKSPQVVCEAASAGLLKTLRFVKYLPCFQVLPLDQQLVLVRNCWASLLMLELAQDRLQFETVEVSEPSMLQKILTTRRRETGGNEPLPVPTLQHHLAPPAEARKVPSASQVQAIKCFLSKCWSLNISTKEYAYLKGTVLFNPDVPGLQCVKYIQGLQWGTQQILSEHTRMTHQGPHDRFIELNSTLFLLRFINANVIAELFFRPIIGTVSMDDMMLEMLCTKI
hcDAF12 agonist = H. contortus DAF-12 nuclear receptor activators, primary screen, cell-based, luminescence, HEK293, lit1-tk-luc reporter; HEK293 hcDAF-12 lit1-tk-luc reporter; 0% DMSO, 100% Δ7-dafachronic acid; activation, % at 6.8 µM; 370,000 compounds, 1.4% hits;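 active means activation above the mean of all tested compounds plus 3 SD, cut at about 5.5% in these data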;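 further: 100% = response to 3 µM Δ7-dafachronic acid high control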
DAX1 inh-2 = DAX1 (NR0B1) inhibitors on StAR promoter, primary screen, cell-based, luminescence, SF-1 (NR5A1), full-length DAX-1; inhibition, % at 6.8 µM; 370,000 compounds, 1.1% hits; HEK293T StAR-luciferase reporter, SF-1/DAX-1 repression relief; AID 652010, 2013;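 active means inhibition above the mean over all tested compounds plus 3 SD, cut at about 3.6% in these data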;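 further: 0% = DAX-1 cells with DMSO and 100% = cells lacking DAX-1 with DMSO; higher inhibition means more luminescence from relief of DAX-1 repression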
ssDAF-12 act = S. stercoralis DAF-12 nuclear receptor activators, primary screen, cell-based, luminescence, HEK293, GRIP1 co-expression, lit1-tk-luc. Nuclear hormone receptor DAF-12 (Strongyloides stercoralis). HEK293 ssDAF-12/GRIP1 lit1-tk-luc reporter; % of 3 µM dafachronic acid response. activation, % at 6.8 µM. 370,000 compounds, 1% hits;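 active means activation above the mean over all tested compounds plus 3 SD, cut at about 0.9% in these data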;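 further: 0% = DMSO-only wells and 100% = 3 µM delta7-dafachronic acid wells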
hgDAF-12 ag = H. glycines DAF-12 receptor agonists, primary screen, cell-based, luminescence, HEK293, GAL4 fusion, UAS-luciferase | Nuclear hormone receptor DAF-12 (Heterodera glycines), GAL4 fusion | HEK293 GAL4-hgDAF12 UAS-luciferase reporter, agonist luminescence; normalized to butyrate control | activation, % at 6.8 µM | 370,000 compounds, 1.8% hits | AID 687014, 2013;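 active means activation above a cutoff set at the mean of all screened compounds plus 3 SD, cut at about 10% in these data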;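 further: 0% = DMSO wells and 100% = sodium butyrate wells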
Active calls of the source: *; / = no result given. Hits are enriched below; roughly 4.1% of the tested compounds scored in any of these assays.

SMILES	DAX1 inh-1	hcDAF12 agonist	DAX1 inh-2	ssDAF-12 act	hgDAF-12 ag
O=C1CCC[C@H]2C[C@H](NCc3ccccc3F)CC[C@]23CCCN13	/	0	/	-1	0
ON=Cc1ccnc2ccccc12	2	-1	0	-1	0
COC(=O)c1ccc(N2CCN(CC(=O)c3ccc(C)cc3)CC2)c([N+](=O)[O-])c1	1	6.0*	0	0	4
CCOc1cccc2sc(NC(=O)CC)nc12	0	-3	0	-1	-1
C=CCn1c(COc2ccc(C)cc2)nnc1SCC(=O)Nc1cc(Cl)cc(Cl)c1	/	-2	-2	-2	-2
Cc1csc(NC(=O)c2cccn2C)n1	2	5	3	0	12*
O=C(COc1ccccc1F)NNC(=O)c1ccc2c(=O)n3c(nc2c1)CCC3	4	-1	-1	0	0
Cc1cc(NCc2ccccc2)n2ncc(-c3ccccc3)c2n1	2	4	4.1*	0.9*	9
COc1ccc(NC(=O)CCC(=O)c2cccs2)c(OC)c1	3	/	/	/	/
COc1cc(/C=N/Nc2ccc(C(F)(F)F)cn2)ccc1O	-1	3	0	0	4
CCN(CC)c1ccc(N=C2C=CC(=O)C=C2NC(C)=O)cc1	/	3	3.9*	0	8
O=C(Cc1c[nH]c2ccccc12)Nc1nc2ccccc2[nH]1	2	3	1	1.9*	6
O=C(Nc1ccccc1O)c1cc2cc(Br)ccc2oc1=O	2	2	0	1.1*	7
Cc1cc(/C=C(\C#N)C(=O)OCC(=O)Nc2ccc(OC(F)F)cc2)c(C)n1CC(C)C	4	0	4.0*	-1	8
COC(=O)c1cccc2c1NC(=O)C2=O	8.0*	1	0	-1	0
Cc1ccc(NS(=O)(=O)c2ccc(Cl)c(C(=O)Nc3cccc(C(=O)O)c3)c2)cc1	5.4*	-1	0	0	2
O=C(N[C@H](C(=O)N1CCC[C@H]1C(=O)NC1CCCC1)C1CCCCC1)c1cccs1	/	-1	0	-1	-4
Cc1ccc(-n2nc(C)c(C(C)(O)C(F)(F)F)c2N)cc1 (stereo unspecified)	1	0	0	-2	1
CC(C)(C)NC(=O)C(c1ccnc2ccccc12)n1c(=O)c(-c2ccco2)nc2ccccc21 (stereo unspecified)	/	3	4.0*	0	-1
CCOc1ccc(-c2cc(C(=O)O)c3ccccc3n2)cc1	-1	5	3	0	11*
S=C(NN=C(C1CC1)C1CC1)Nc1ccccc1	6.8*	-1	1	-1	10
CCOC(=O)C1CCN(C(=O)c2cc(COc3ccc(F)cc3F)on2)CC1	2	2	3	1	12*
O=C(NC1=NCCS1)c1cc(-c2ccc(-c3ccccc3)cc2)nc2ccccc12	0	1	2	0.9*	5
O=C(NC(=S)Nc1nc2ccc(F)cc2s1)c1ccco1	2	5.8*	2	2.6*	5
O=C(Nc1cccs1)OC1CC2CC1[C@H]1CCCCN1C2 (stereo partly specified)	/	-1	0	0	0
N#Cc1ccccc1OCC(=O)Nc1ccc2c(c1)OCCCO2	0	-1	1	-1	8
Cc1cc2c(c(=O)o1)[C@@]1(C(=O)Nc3ccccc31)C1=C(CCCC1=O)O2	/	2	-1	-1	2
C(=C/c1nccc2c1[nH]c1ccccc12)/c1ccc2c(c1)OCO2	-1	2	1	-1	13*
COc1cc(/C=N/NC(=O)c2ccoc2C)ccc1O	3	2	1	0	10*
CCCC1CCC2(CC1)CCC2OC(=S)Nc1cccc(I)c1 (stereo unspecified)	/	1	/	-1	4
